Source: ChEMBL document CHEMBL3988442, “University of Dundee, Small-Polar-MMV Screening Library” (2021)
The whole screen tested about 53,000 compounds, of which about 900 (1.7%) showed an effect of 50% or more. The entries come from a sample that favours strong results as a whole.

Each compound was assayed on Mycobacterium tuberculosis (assay: Cornell - Phenotypic assay to identify agents that inhibit growth of Mycobacterium tuberculosis). Conditions: 10 mM as filed; unlikely as a test dose.
Assay type: functional
Set-up: scale not given: direction of the effect not stated beside the values

SMILES | Percent Effect [%]
CS(=O)(=O)N1CCN(c2cc(N3CCCC3CO)ncn2)CC1 (stereo not drawn) | 0.6089
O=C1CC(c2ccccc2)c2sc(C(=O)O)c(-c3ccccc3)c2N1 (stereo not drawn) | 17.04
COc1cc(N2C[C@H]3CN(Cc4ccccn4)C[C@H]3C2)ncn1.O=C(O)C(F)(F)F | 8.566
CCC[C@H]1CN(c2nc(CO)cs2)C[C@@H]1NC(=O)C1CCC1 | 52.87
CC(C)n1ccc(-c2cc(C(=O)N3CCCC3)c3ccccn23)n1 | 40.75
CC(C(=O)N1CCOCC1)N1CCN(Cc2nccn2C)CC1 (stereo not drawn) | -9.72
Fc1cc(F)cc(CN2CCC(c3cc4ncccc4cn3)CC2)c1 | 48.17
O=C(CCN1CCCC1)N1CC[C@@H](c2ccc3ccccc3c2)[C@H](O)C1 | 59.79
Cn1cc(CC(=O)N2CCCC(c3cc(C(F)(F)F)[nH]n3)C2)cn1 (stereo not drawn) | -14.78
CCc1ccc(CN2CCN(c3ncc(Cl)cn3)CC2)nc1 | 55.1
CCc1ccc(S(=O)(=O)Nc2cnc(N3CCOCC3)nc2)cc1 | 24.89
O=C(Nc1nc2c(s1)CN(C(=O)NCc1cccs1)CC2)C1CC1 | 25.74
Cc1ccc(CC2CCCN2CC(=O)NCc2cccnc2)cc1 (stereo not drawn) | 13.39
CCN1CCC(CNCc2c[nH]nc2C(C)(C)C)C1.Cl (stereo not drawn) | 10.08
CCc1ccc(C(=O)NCC2CCCN2CC)o1 (stereo not drawn) | 3.045
O=C(NCCN1CCC(c2cccs2)CC1)Nc1cccs1 | 107.5
COCC(C)NC(=O)CCCn1cnc2ccccc2c1=O (stereo not drawn) | 7.524
CCCn1nnnc1COc1ccc(C(=O)OC)cc1 | 2.105
CN(C)c1nccnc1C1CCN(c2cnccn2)CC1 | 17.38
Cc1cc(C(=O)N(C)CCN(C)C(=O)OC(C)(C)C)oc1C | -8.303
CCn1nc(C)c(C(=O)NCc2csc(C3CC3)n2)c1C | 69.61
Cc1noc([C@H]2C[C@H]3OCC[C@H]3N(Cc3ccc4c(c3)OCO4)C2)n1.O=C(O)C(F)(F)F | 10.54
CC1CCN(C(=O)CN2CC(c3nc(C4CC4)no3)C2)CC1.O=C(O)C(=O)O | -25.89
CCc1ncc(S(C)(=O)=O)c(C2CCCNC2)n1 (stereo not drawn) | 21.49

SMILES | Percent Effect [%]
Cc1cccnc1[C@H](C)Nc1nc(-c2cccnc2)nc2c1CNC2 | 56.46
Cc1nc(C)c(C(=O)N2CCc3nnc(C4CCCN4C)n3CC2)s1 (stereo not drawn) | 53.89
CN(Cc1nnc(C2CC2)n1C)C1CCN(Cc2ccon2)C1 (stereo not drawn) | -5.558
CC(C)c1nc(-c2cc(C(=O)NCCCO)c3ccccn23)cs1 | 21.42
CC1CCN(c2ccc(C(=O)N3CCCC3c3nncn3C)cn2)CC1 (stereo not drawn) | -18.06
CCc1ccc(C(COC)NC(=O)c2ccsc2)o1 (stereo not drawn) | 37.56
Cc1nn(C)c2c(=O)n(CC(=O)NCc3ccc(N(C)C)cc3)ccc12 | 96.11
CC(C)Cn1ccc2c(NC(=O)c3n[nH]c4c3CCC4)cccc21 | 50.74
Fc1cnc(N2CC3(CCN(Cc4ccsc4)C3)C2)nc1.O=C(O)C(F)(F)F | 30.35
Cc1cccc(C2(O)CCN(Cc3ccccc3N3CCCC3)CC2)c1 | 33.4
Cc1cc(NC(=O)C2CCN(c3nnc(C)c(C)c3C#N)CC2)no1 | -12.4
Fc1ccccc1CC1CCN(Cc2cscn2)CC1 | 30.5
c1cc(CNc2ncc(-c3cnccn3)c(C3CC3)n2)ccn1 | -5.136
COc1ncc(C(=O)NCc2ccc(Br)cc2)cn1 | 25.41
O=C1NCC2(CCCN(C(=O)CCn3cnc4ccccc43)CC2)O1 (stereo not drawn) | -0.9742
CCC(C)NC(=O)c1coc(COc2cccc(F)c2)n1 (stereo not drawn) | 60.97
Cc1cc2n(n1)CC(CNC1CCN(Cc3ccccc3C)CC1)CN2 (stereo not drawn) | 1.638
N#Cc1ncn(CCS(=O)(=O)c2ccc(Cl)cc2)n1 | -29.79
Cn1cc(N2C(=O)CC[C@@H]3[C@H]2CCN3C(=O)c2cscn2)cn1.O=C(O)C(F)(F)F | 15.97
CCc1ccccc1-c1cc(C)nc(N)n1 | 13.97
COCc1nc2cc(NCc3sc(C)nc3C)ccc2o1 | 97.37
CCc1cc(N(C)Cc2ccnc(C)c2)n2nc(C)c(C)c2n1 | -23.54
Cc1cccc(CN2C[C@@H]3OCCN(c4ccnc(N(C)C)n4)[C@@H]3C2)c1.O=C(O)C(F)(F)F | 24.83
COc1cc(N2CCC3(CC2)CN(C)C(=O)CO3)ncn1 | -14.83
